Source: PubChem BioAssay
Sampled rows, rich in hits. Any-hit rate of the full collection: about 8.1%.
MCF10A rereplic – inducers of DNA re-replication in MCF 10A breast cells; 350,000 compounds, 2.9% hits; AID 624296; MCF 10A DNA re-replication, Hoechst nuclear intensity, 48 h; Potency, µM (titrated, usually from 46.1 µM), inactives show at the top dose activity, positive = re-replication, hits mostly activators; further: % of control where 0% means no effect; nearly all actives have a fitted effect of over 50% in size
ELG1 DNA repair – inhibitors of ELG1-dependent DNA repair in HEK293T cells. HEK293T ELG1-luciferase reporter, luminescence, 16 h; DNA damage induced by 5-fluorouridine. Potency, µM (highest dose often 46.1 µM), inactives show at the highest dose activity change, negative = inhibition, usual class: inhibitors. 330,000 compounds, 2.3% hits. AID 504467; further: on the % scale 0 is the no-effect control and ±100 the full control effect; nearly all actives have a fitted effect of over 55% in size
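In this reporter screen, reduction of luminescence relative to DMSO vehicle indicated activity. Compounds and 5-fluorouridine were added together to 2,000 cells per well, incubated for 16 hr at 37 °C, then developed with ONE-Glo.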
KB-3-1 tox – kills parental KB-3-1 adenocarcinoma cells; KB-3-1 viability, CellTiter-Glo ATP luminescence, 72 h; Potency, µM (top dose mostly 46.1 µM), hits mostly cytotoxic; 400,000 compounds, 1.4% hits; further: on the % scale 0 is the no-effect control and ±100 the full control effect; nearly all actives have a fitted effect of over 60% in size
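KB-3-1 parental drug-naive adenocarcinoma cells in DMEM/10% FBS, incubated 72 h at 37 C with pin-transferred compounds across a concentration series. Viability by CellTiter-Glo luminescence; concentration-response curves fitted after normalization.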
KB-V1 cytotox – kills drug-selected multidrug resistant KB-V1 cells; KB-V1 MDR cells viability, CellTiter-Glo, 72 h; AID 1347076; 400,000 compounds, 3.4% hits; Potency, µM (top dose mostly 46.1 µM), usual class: cytotoxic; further: on the % scale 0 is the no-effect control and ±100 the full control effect; nearly all actives have a fitted effect of over 60% in size
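Cytotoxicity toward P-gp-expressing KB-V1 cells was determined as loss of CellTiter-Glo luminescence after 72 h at 37 degrees C. Compounds were tested in quantitative HTS format across a concentration range, with curves fitted to normalized data.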
SW480 rereplic – induces DNA re-replication in SW480 colon adenocarcinoma cells. SW480 DNA re-replication, Hoechst DNA content imaging, 48 h. Potency, µM (titrated, usually from 46.1 µM), inactives show top-dose re-replication activation, actives largely listed as activators. 340,000 compounds, 1.8% hits. AID 624297; further: % of control where 0% means no effect; nearly all actives have a fitted effect of over 55% in size
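Quantitative HTS format with DMSO vehicle controls; 48 hr drug incubation at 37 C, then 40 min Hoechst staining and scanning imager measurement at 405 nm excitation.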
Active calls of the source: *; i = inactive; ? = inconclusive; · = not tested or not shown; [ ] = another dose, or the depositor's remark. The call rests on the fitted dose curve; in most records, active means well fitted curve in the direction sought with a large enough effect; inconclusive means small, poorly fitted or top-dose-only effect, or another doubt; inactive means no such curve, though single readings can be large; an effect the other way counts as inactive or inconclusive. Potency means the concentration at half of the fitted maximal effect.

SMILES | MCF10A rereplic | ELG1 DNA repair | KB-3-1 tox | KB-V1 cytotox | SW480 rereplic
COc1ccc(N/C=C\C(=O)c2ccc3c(c2)OCO3)cc1OC | 14.9% | ? | i | i | 2.9%
Cc1ccc(S(=O)(=O)N(C)Cc2ccc(C(=O)N/N=C/c3ccc(OC(F)F)cc3OC(F)F)cc2)cc1 | -12.2% | ? | ? | 5.8µM* | -3.4%
Cn1c(/C=C/c2ccc([N+](=O)[O-])o2)nc2ccccc2c1=O | 5.17µM* | ? | 1.84µM* | ? | 1.84µM*
CCO[C@H]1OC(C(=O)N2CCN(Cc3ccc4c(c3)OCO4)CC2)=C[C@@H](c2cn(C(C)=O)c3ccccc23)[C@@H]1CCCO | -2.5% | 10.3µM* | ? | i | -0.9%
Cc1ccc(SCC(=O)N2c3ccccc3Sc3ccccc32)cc1 | 7.31µM* | -3.3% | i | i | 3.3%
O=C(NCc1ccco1)/C(=C/c1ccc(C(F)(F)F)cc1)c1nc2ccccc2[nH]1 | 20.6µM* | ? | ? | i | 20.6µM*
Cc1nc(Cl)sc1C(=O)NC(C)c1ccc(Cl)cc1 (stereo not given) | 14.6% | 0.5% | i | i | -3.3%
CC(=O)N(Cc1ccc(F)cc1)C1=C(NCCc2ccccc2)C(=O)c2ccccc2C1=O | ? | ? | 8.2µM* | ? | 6.31µM*
N/C(=N\NC(=O)c1ccccc1Cl)c1cc2ccccc2oc1=O | -2.7% | ? | i | i | -2.2%
Cc1cc(Nc2ccccc2)nc(-c2ccccc2O)n1 | ? | 7.9% | i | i | 1.1%
Cc1cccn2c(=O)c3cc(C(=O)NCCN4CCOCC4)c(=N)n(CCc4ccccc4)c3nc12 | 2.59µM* | -26.8% | i | ? | 2.59µM*
C#CCOCCOCCOCCNc1nc(N2CCN(C(=O)CCCCCCCCCCNC(=O)[C@@H](CCSC)n3cc(CCO)nn3)CC2)nc(N2CCN(C(=O)CCCCCCCCCCNC(=O)[C@H]([C@@H](C)CC)n3cc(CCCCCN)nn3)CC2)n1 | ? | ? | ? | ? | 1.7%[9.22 µM]
COc1ccc(COc2ccsc2C(=O)Nc2ccc(Cl)cc2)cc1 | 18.4µM* | -13.2% | i | 9.2µM* | ?
O=C(c1[nH]c(C(F)(F)F)nc1-c1ccccc1)N1CCN(c2cccc(C(F)(F)F)n2)CC1 | · | · | 5.17µM* | ? | ·
Cc1ccc(CNC(=O)C2CCCN(c3nn4c(=O)cc(C)nc4s3)C2)cc1 (stereo not given) | -51.0% | -3.7% | i | i | -0.2%
Cc1ccc(NS(=O)(=O)c2ccc(Cl)c(NC(=S)NC(=O)C3CCCCC3)c2)cc1Cl | 8.2µM* | -21.2% | i | i | -66.1%
O=C(NC(=S)NCCCN1CCOCC1)c1cccc2ccccc12 | -0.4% | 9.0% | i | ? | 0.0%
Cc1ccc(C)c(S(=O)(=O)N2CCN(C(=O)c3sccc3C)CC2)c1 | 4.7% | -15.2% | i | 9.2µM* | -2.4%
O=C(OCC(=O)N1CCCCCC1)c1ccc(S(=O)(=O)N2CCOCC2)cc1 | 5.3% | 3.4% | i | i | -18.4%
CC1=Nc2cc(C(=O)O)ccc2Sc2ccc(Br)cc21 | ? | -3.8% | i | i | -13.6%
Cc1ccccc1NC(=S)N/N=C/c1ccc(O)cc1O | 17.7% | ? | ? | i | 18.9%
COc1ccc(-c2oc3ncnc(NCCCN(C)C)c3c2-c2ccc(OC)cc2)cc1 | 10.6% | -1.6% | ? | i | ?
C=C[C@@H]1c2ccccc2N(S(=O)(=O)c2ccc(C)cc2)[C@H](c2ccccc2)C1(C#N)C#N | -4.8% | 19.9% | ? | ? | ?
Cc1ccc(C(=O)Oc2ccc(/C=N/NC(N)=O)cc2)cc1 | 0.9% | -7.4% | i | i | -6.0%
C=C1C(=O)C23CCC4C(C)(C(=O)OC)CCCC4(C)C2CCC1(O)C3 (stereo not given) | 2.31µM* | · | ? | 18.4µM* | 1.16µM*
Fc1cccc(Cl)c1/C=C/c1cnc2ccccc2n1 | 18.0% | ? | i | i | -5.1%
Cc1ccc(-c2c[n+](Cc3ccc(Cl)c(Cl)c3)c3n2CCC3)cc1 | ? | 20.6µM* | 3.66µM* | i | 60.4%
Cc1ccc2cc3c(N)c(C(=O)N4CC(=O)Nc5ccccc54)sc3nc2c1 | · | 8.9% | · | · | ·
CN(CC(=O)Nc1ccc(F)c(F)c1F)C(=O)C1CCCCC1 | 4.0% | 28.6% | i | i | -26.5%
CC(C)C(NC(=O)c1ccc2c(c1)OCCO2)c1nc2ccccc2[nH]1 (stereo not given) | 0.0% | ? | i | i | 3.6%
